Hits are enriched below; roughly 7.5% of the tested compounds scored in any of these assays.
FLuc counter: qHTS profiling assay for firefly luciferase inhibitor/activator using purifed enzyme and Km concentrations of substrates (counterscreen for miR-21 project) | Luciferin 4-monooxygenase (Photinus pyralis), P08659 | purified FLuc, Km substrates, luminescence inhibition | Potency, µM (doses to about 57.5 µM), for inactives: at the top dose activity change, negative = inhibition, hits mostly inhibitors | 360,000 compounds, 6.9% hits;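 note: plate controls were vehicle for no effect and reference inhibitor for full effect; nearly all actives have a fitted effect of over 55% in size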
Target sequence (P08659 whole entry, looked up): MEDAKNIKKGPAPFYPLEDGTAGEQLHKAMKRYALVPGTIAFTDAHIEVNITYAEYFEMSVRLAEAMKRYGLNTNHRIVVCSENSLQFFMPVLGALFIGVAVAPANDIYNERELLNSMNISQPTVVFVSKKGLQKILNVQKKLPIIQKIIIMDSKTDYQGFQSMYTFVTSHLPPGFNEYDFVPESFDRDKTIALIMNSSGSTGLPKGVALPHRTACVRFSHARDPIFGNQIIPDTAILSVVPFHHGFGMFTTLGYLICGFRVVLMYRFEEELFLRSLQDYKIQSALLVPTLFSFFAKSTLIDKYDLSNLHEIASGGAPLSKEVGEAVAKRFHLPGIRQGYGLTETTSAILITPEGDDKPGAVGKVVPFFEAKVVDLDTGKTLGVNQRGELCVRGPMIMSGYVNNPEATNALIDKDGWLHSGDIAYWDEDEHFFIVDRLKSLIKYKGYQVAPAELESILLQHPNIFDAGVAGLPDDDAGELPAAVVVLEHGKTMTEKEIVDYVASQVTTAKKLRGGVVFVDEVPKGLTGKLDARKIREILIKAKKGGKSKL
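Purified P. pyralis luciferase (10nM final) with 10uM D-luciferin and 10uM ATP (Km levels) in 50mM Tris acetate pH 7.5, 10mM Mg acetate, 0.01% Tween-20, 0.05% BSA; qHTS 6-point titration, ~60 µM downward; luminescence read.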
NPC1 prom act: qHTS Assay for NPC1 Promoter Activators; Potency, µM (highest dose often 9.22 µM), inactives show top-dose activation, most hits filed as activators; AID 485313, 2010; Huh7 NPC1 promoter luciferase reporter, 24 h; 320,000 compounds, 2.4% hits; note: % of control where 0% means no effect; nearly all actives have a fitted effect of over 60% in size
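NPC1 promoter–luciferase Huh7 cells; 24 h compound; luminescence.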
SMN2 splice up: qHTS Assay for Enhancers of SMN2 Splice Variant Expression. HEK293 SMN2-luciferase splicing reporter, luminescence, 30-36 h. Potency, µM (doses to about 46.1 µM), for the others: top-dose activity change, positive = activation, hits mostly activators. 210,000 compounds, 2.8% hits. AID 1458, 2008; note: % of control where 0% means no effect; nearly all actives have a fitted effect of over 55% in size
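qHTS luciferase splicing reporter: luminescence rises when SMN2 exon 7 is included in transfected HEK293 cells. Compound exposure lasted 30-36 h at 37C, with 4.5 mM final sodium butyrate as control, followed by a ONE-Glo read.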
ELG1 genotoxic: qHTS screen for small molecules that induce genotoxicity in human embryonic kidney (HEK293T) cells expressing luciferase-tagged ELG1; 330,000 compounds, 1.3% hits; Potency, µM (highest dose often 46 µM), without a hit: at the highest dose activity change, positive = activation, most hits filed as activators; HEK293T ELG1-luciferase reporter, luminescence, 16 h; note: % of control where 0% means no effect; nearly all actives have a fitted effect of over 60% in size
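Genotoxic stress is detected as increased luminescence from luciferase-tagged ELG1 in HEK293T cells, measured with ONE-Glo after a 16 hr treatment at 37 °C.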
KinaseGlo FLuc: Counterscreen for Luciferase (Kinase-Glo TM) Inhibition; Kinase-Glo luciferase, ATP luminescence, 8 min; Potency, µM (highest dose often 38.3 µM), inactives show top-dose activity change, negative = inhibition, hits mostly inhibitors; 200,000 compounds, 0.28% hits; note: % is set by controls: 0 for no effect and ±100 for the full control effect; nearly all actives have a fitted effect of over 60% in size
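Inhibition of Kinase-Glo luciferase light generation was assessed at 10 uM ATP in pH 7.2 imidazole buffer, with luminescence measured after eight minutes at ambient temperature.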
Rab9 prom act: qHTS Assay for Rab9 Promoter Activators; Huh7 Rab9 promoter-luciferase reporter, luminescence, 24 h; Potency, µM (top dose mostly 9.22 µM), for inactives: at the top dose activation, negative = inhibition, usual class: activators; AID 485297, 2010; 320,000 compounds, 2.8% hits; note: % of control where 0% means no effect; nearly all actives have a fitted effect of over 60% in size
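Promoter activation is measured as luciferase luminescence in Huh7 cells stably transfected with a Rab9 promoter–luciferase construct, following 24 h compound exposure at 37 °C and 10 min reagent incubation at ambient temperature.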
Numbers without * were called inactive; u = inconclusive; x = no result shown; [ ] = another dose, or the depositor's remark. Calls come from the whole dose curve; as a rule, active = well fitted curve in the direction sought with a large enough effect; inconclusive = small, poorly fitted or top-dose-only effect, or another doubt; inactive = no such curve, though single readings can be large; an effect the other way counts as inactive or inconclusive. Potency is the fitted concentration of half-maximal effect.

SMILES	FLuc counter	NPC1 prom act	SMN2 splice up	ELG1 genotoxic	KinaseGlo FLuc	Rab9 prom act
Cc1c2c(nc3ccccc13)CCC(C(C)(C)C)C2 (stereo unspecified)	12µM*	22.7%	u	14.9%	-0.9%	19.1%
O=C(NCCc1ccccc1)c1cnc2sc(N3CCCCCC3)nn2c1=O	-8.4%	x	x	x	x	x
CCOc1ccccc1NC(=O)CSc1nc2c(oc3ccccc32)c(=O)n1-c1ccc(F)cc1	-2.2%	x	-1.4%	x	x	x
COC(=O)c1sccc1NC(=O)Nc1ccc(C(C)=O)cc1	2.13µM*	-0.2%	x	18.3µM*	x	9.6%
CCOC(=O)c1c(C)[nH]c(C(=O)COC(=O)[C@H](C)NC(=O)c2ccccc2Cl)c1C	21.3µM*	12.0%	18.7%	u	-2.3%	29.1%
CCOC(=O)c1ccccc1NC(=O)/C=C/C(=O)O	12.5%	-3.9%	2.3%[1.84 µM]	-1.1%	-1.4%	-0.7%
N=C1C(c2ccccc2)=C(O)CN1c1cccc(S(=O)(=O)N2CCOCC2)c1	-0.2%	0.4%	x	-4.2%	x	-2.6%
COc1ccc(NC(=S)Nc2cnc3ccccc3c2)c(OC)c1	6.01µM*	1.4%	-0.2%	-0.3%	3.2%	-4.1%
O=C(/C=C/c1ccccc1)Nc1cc(NC(=O)/C=C/c2ccccc2)cc(C(=O)O)c1	13.5µM*	10.5%	x	-3.7%	x	15.7%
Cc1csc2nc(COC(=O)c3cccc(NC(=O)COc4ccccc4Cl)c3)cc(=O)n12	1.2µM*	x	x	x	x	x
Brc1ccc(-c2csc(N3CCc4ccccc4C3)n2)cc1	u	-0.4%	-5.7%	0.4%	5.2%	-6.9%
COc1ccc(C(=O)Nc2nnc(-c3cccs3)s2)cc1	1.2µM*	1µM*	7.08µM*	0.517µM*	-5.0%	0.794µM*
COc1ccc2nc(NC(=O)CN(C)S(=O)(=O)c3cccs3)sc2c1	16.9µM*	18.2%	3.3%	-4.0%	4.7%	18.2%
Cc1ccc(NC(=O)CSc2nnc(Cc3csc(C)n3)o2)c(C)c1	1.2%	6.0%	x	0.5%	x	-2.2%
CCOc1ccccc1NC(=O)Nc1ccc(OC)nc1	u	8.5%	x	-0.3%	x	-1.4%
CCOC(=O)CSC1=NC(=O)/C(=C\c2ccc(OC(C)=O)cc2)S1	19µM*	-7.0%	19.3%	u	-1.1%	-8.2%
Cc1ccc2nc(NC(=O)Cc3cccs3)sc2c1	8.49µM*	2.24µM*	u	u	-3.6%	u
C[C@]12C[C@@](C)(C=C1/C=C/c1ccc(C(F)(F)F)cc1)C(=O)C[C@H]2c1ccc(C(F)(F)F)cc1	x	x	3.7%	x	0.1%	x
CCOC(=O)c1sc2nc3c(SCCC#N)cc(C(=O)c4cc(F)ccc4O)cn3c(=O)c2c1C	-1.2%	-0.1%	-39.7%	-5.1%	2.5%	-7.6%
COC(=O)c1cc(-c2ccc(Br)cc2)on1	8.49µM*	-1.3%	-1.6%	1.1%	0.6%	1.4%
Cn1c(SCC(=O)N2CCc3ccccc32)nc2cccnc21	-11.7%	1.1%	-28.8%	-12.5%	-3.6%	-3.9%
C=CCn1c(SCC(=O)Nc2cccnc2Cl)nnc1-c1ccc(C(C)(C)C)cc1	21.3µM*	-1.8%	x	-3.2%	x	2.6%
Cn1nnc(NC(=S)NC(=O)c2cc3ccccc3o2)n1	u	2.5%	x	1.0%	x	9.7%
O=C(Nc1ccc(F)c(F)c1)c1cc(S(=O)(=O)NCc2ccc3c(c2)OCO3)ccc1F	-0.5%	x	x	x	x	x
O=[N+]([O-])c1ccc2c(c1)N([O-])C1(CCCCC1)[N+]2=O	15.1µM*	-0.4%	x	2.4%	x	10.3%
SMILES	FLuc counter	NPC1 prom act	SMN2 splice up	ELG1 genotoxic	KinaseGlo FLuc	Rab9 prom act
Oc1c(Br)cccc1/C=N/c1ncn[nH]1	4.8%	0.8%	x	-0.9%	x	-5.2%
Cn1c(CNc2nc3ccccc3n2C)nc2ccccc21	u	3.55µM*	u	9.5%	-4.8%	u
O=S(=O)(c1ccccc1)N1CN(c2ccc(F)cc2F)c2nc3ccccc3nc21	x	x	x	-0.1%	x	x
COc1ccc(NC(=S)Nc2ccccn2)c(OC)c1	u	u	11.2µM*	u	6.4%	u
C/C(=N\NC(=O)c1c(Cl)c(C)nn1C)c1cccc(NC(=O)C2CCCC2)c1	16.9µM*	-2.9%	x	-4.2%	x	1.8%
COc1cccc(C2=NS(=O)(=O)N(C)C(C(=O)Nc3cccc(O)c3)=C2)c1	1.5%	x	x	x	x	x
CSCC[C@H](NC(=O)[C@@H]1Cc2ccccc2CN1)C(=O)Nc1ccc2c(c1)OCCO2	15.1µM*	u	x	u	x	u
Cc1ccc(CNC(=O)c2sc3nc(-c4ccccc4)cn3c2C)cc1	-2.3%	x	x	x	x	x
Cc1cccc(N2CCN(C(=O)CN3C(=O)COc4ccc(S(=O)(=O)N5CCCCCC5)cc43)CC2)c1C	-10.3%	x	-8.8%	x	x	x
CSc1ccc(C2Nc3cccc4cccc(c34)N2)cc1	21.3µM*	u	x	-1.6%	x	20.2%
COc1ccc(CN(Cc2ccco2)C(=O)COc2ccccc2OC)cc1	-19.7%	x	-27.6%	x	x	x
CC1CC(C)(C)Nc2ccc(OC(=O)c3ccco3)cc21 (stereo unspecified)	6.75µM*	0.4%	x	18.5%	-3.2%	u
c1ccc2oc(-c3csc(N4CCOCC4)n3)cc2c1	0.757µM*	1.26µM*	3.16µM*	u	-0.2%	0.501µM*
O=C(O)c1cccc(NC(=S)N/N=C/c2cccc(O)c2)c1	2.13µM*	13.8%	4.7%	-0.8%	-2.7%	17.9%
CCc1ccc(S(=O)(=O)Nc2ccc3[nH]c(=O)sc3c2)cc1	-16.6%	x	x	x	x	x
OCCc1ccc(O)c(-n2nc3ccccc3n2)c1	15.1µM*	22.8%	x	u	x	25.9%
COc1ccc(CNc2ccc(C(=O)O)cc2)cc1	7.57µM*	24.6%	1.5%	4.1%	2.5%	23.5%
COc1ccc(OC)c(NC(=O)c2c(NCc3ccc(C)o3)sc3c2CCC(C)C3)c1 (stereo unspecified)	-9.2%	x	x	x	x	x
Cc1ccc2nc(-c3ccc(NC(=O)COCC(=O)O)cc3)sc2c1	1.2µM*	u	x	u	x	u
O=C(C(O)c1ccccc1)N1N=C(c2ccccc2)CC1(O)C(F)(F)F (stereo unspecified)	-1.0%	-4.0%	x	0.1%	x	8.5%
COc1ccc(-n2nc(C(=O)NCC(=O)N(C)Cc3ccccc3)c3ccccc3c2=O)cc1	16.9µM*	2.3%	x	-19.7%	x	6.4%
Cc1ccc2oc(-c3ccc(NC(=O)c4ccncc4)cc3O)nc2c1	u	-0.5%	x	u	-9.1%	24.4%
O=C(CCN1C(=O)c2ccccc2Sc2ncccc21)Nc1ccc(F)cc1	-4.9%	x	x	x	x	x
CC(C)C(=O)NC(c1ccco1)c1ccc2cccnc2c1O (stereo unspecified)	-1.7%	-31.0%	-99.8%	-27.0%	4.6%	-28.7%
Cc1cc(Br)ccc1NC(=O)C1(S(=O)(=O)c2ccc(Cl)cc2)CC1	0.3%	x	-8.5%	x	x	x

Screening data deposited in PubChem BioAssay by National Center for Advancing Translational Sciences (NCATS).
